Experimental findings from PubChem BioAssay (NCATS) are described below.

Values joined by “and” are separate entries in the source; they are usually repeats but may differ in a detail not shown here. Identical values can stand only once. Results filed as inconclusive are left out. Values without a mark were called inactive. Active and inactive are the calls of the source. The call rests on the fitted dose curve; in most records, active means well fitted curve in the direction sought with a large enough effect; inconclusive means small, poorly fitted or top-dose-only effect, or another doubt; inactive means no such curve, though single readings can be large; an effect the other way counts as inactive or inconclusive. Peptide text beside a SMILES is read from it. * marks the point of attachment. AMC = Cc1cc(=O)oc2cc(N*)ccc12; Cbz = O=C(OCc1ccccc1)*

For test [1], the target named is Cellular tumor antigen p53 (Homo sapiens) (UniProt P04637). Kind of test: Primary qHTS for small molecule compounds that upregulate eGFP-tagged delta133p53alpha (in N-terminal) cells. (AID 2060322). Further: nearly all actives have a fitted effect of over 75% in size. Further: potency means the concentration at half of the fitted maximal effect.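 On activation: series mostly up to about 56 µM; 0% = DMSO vehicle and 100% = reference activator.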 Particulars: NCI-H358 eGFP-delta133p53alpha fluorescence, 24 h; activation: active compounds read high. The method, boiled down:
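NCI-H358 cells pre-induced 24 h with 10 ng/ml doxycycline to express N-terminal eGFP-delta133p53alpha, then dosed 24 h at 37C without doxycycline; fixed, Hoechst-stained, GFP intensity by laser scanning cytometry, normalized to DMSO (0%) and 57.5 uM 5-azacytidine (100%).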
On the technique in general: In qHTS, concentration-response curves come from the screen itself.

Test [2] has as its target Aldehyde dehydrogenase, mitochondrial (Homo sapiens) (UniProt P05091). Kind of test: qHTS for Inhibitors of the Aldehyde Dehydrogenase Family (ALDH2) Primary screen (AID 2061308).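 Further: plate controls were vehicle for no effect and reference inhibitor for full effect; nearly all actives have a fitted effect of over 55% in size.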
Test [3] concerns the target Retinaldehyde dehydrogenase 3 (Homo sapiens) (UniProt P47895). Kind of test: qHTS for Inhibitors of the Aldehyde Dehydrogenase Family (ALDH1A3) Primary screen (AID 2061315).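 Further: plate controls were DMSO vehicle for no effect and reference inhibitor for full effect.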
A short description of test [4]: BET inhibitor-based combinations targeting novel dependencies in MECOM-rearranged (r) AML: SET-2 cell line (AID 2202231). Further: nearly all actives have a fitted effect of over 35% in size. Further: potency means the concentration at half of the fitted maximal effect.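 On viability: plate controls were DMSO treated cells for no effect and wells without cells for full effect.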 Particulars: SET-2 AML cells viability, CellTiter-Glo luminescence, 48 h; viability: active compounds read low, concentration not given here. The method in brief:
(§1)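 Luminescent ATP readout (CellTiter-Glo) after 48 hr drug exposure gives viability. Curves span 11 concentrations and are normalized to DMSO and empty wells. Activity is reported as area under the curve and its Z-transform within each cell line.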
(Cellular ATP, detected with luciferase, serves as a proxy for viable cell number.)

Test [5] in a line: BET inhibitor-based combinations targeting novel dependencies in MECOM-rearranged (r) AML: OCI-AML3 cell line (AID 2202232). Further: nearly all actives have a fitted effect of over 35% in size. Further: potency means the concentration at half of the fitted maximal effect.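 On viability (% of control): series mostly up to about 46 µM; plate controls were DMSO vehicle wells for no effect and wells without cells for full effect.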 Particulars: Potency: OCI-AML3 viability. The method in brief: as §1
Test [6] is described as follows: BET inhibitor-based combinations targeting novel dependencies in MECOM-rearranged (r) AML: MV-4-11 cell line (AID 2202233). Further: nearly all actives have a fitted effect of over 45% in size. Further: potency means the concentration at half of the fitted maximal effect.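 On viability, % of control: plate controls were DMSO for no effect and blank wells for full effect.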 The method, boiled down:
(§2)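 Luminescent ATP readout (CellTiter-Glo, 15 min at room temperature) after 48 hr drug exposure gave viability. Dose-response curves, normalized to DMSO and empty-well controls, were summarized as area under the curve and its mean-centred Z-score.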

Test [7] can be described thus: BET inhibitor-based combinations targeting novel dependencies in MECOM-rearranged (r) AML: HNT-34 cell line (AID 2202234). Further: nearly all actives have a fitted effect of over 35% in size. Further: potency means the concentration at half of the fitted maximal effect.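 On viability (% of control): plate controls were vehicle wells for no effect and cell-free wells for full effect.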 The method in brief:
as §2

Test [8] in a line: BET inhibitor-based combinations targeting novel dependencies in MECOM-rearranged (r) AML: UCSD-AML1 cell line (AID 2202235). Further: nearly all actives have a fitted effect of over 40% in size. Further: potency means the concentration at half of the fitted maximal effect.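 On viability (% of control): series mostly up to about 46 µM; plate controls were DMSO vehicle wells for no effect and blank wells for full effect.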 The method, boiled down: as §2
Test [9] can be described thus: BET inhibitor-based combinations targeting novel dependencies in MECOM-rearranged (r) AML: AML-191 cell line (AID 2202236; further: nearly all actives have a fitted effect of over 35% in size; further: potency means the concentration at half of the fitted maximal effect;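 on viability (% of control): plate controls were vehicle wells for no effect and wells without cells for full effect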). The method, boiled down: as §1
A short description of test [10]: BET inhibitor-based combinations targeting novel dependencies in MECOM-rearranged (r) AML: AML-194 cell line (AID 2202237; further: nearly all actives have a fitted effect of over 40% in size; further: potency means the concentration at half of the fitted maximal effect;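 on viability (% of control): plate controls were vehicle wells for no effect and wells without cells for full effect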). The method, boiled down: as §1

Chain of Cellular tumor antigen p53 (Homo sapiens) (P04637 whole entry, looked up): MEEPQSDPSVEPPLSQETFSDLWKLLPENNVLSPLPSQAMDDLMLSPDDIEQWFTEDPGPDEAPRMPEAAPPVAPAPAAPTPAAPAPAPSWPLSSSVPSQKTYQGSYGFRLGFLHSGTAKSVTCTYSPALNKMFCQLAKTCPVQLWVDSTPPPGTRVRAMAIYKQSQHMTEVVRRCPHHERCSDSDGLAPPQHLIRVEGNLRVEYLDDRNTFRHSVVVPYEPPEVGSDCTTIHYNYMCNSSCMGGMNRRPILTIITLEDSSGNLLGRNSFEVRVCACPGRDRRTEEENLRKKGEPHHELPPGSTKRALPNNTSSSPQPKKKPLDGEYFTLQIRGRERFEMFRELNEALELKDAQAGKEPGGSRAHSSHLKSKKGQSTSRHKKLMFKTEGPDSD

Regarding `CC(=O)O[C@@H]1c2c(C)coc2C(=O)[C@@]23O[C@@H]2CC[C@H](C)[C@@]13C`, the activation in [1] was -2.68%. The Potency result in test [2] and in test [3] was “inactive” each time.

Take `C/C=C1/[C@H](O[C@@H]2O[C@H](CO)[C@@H](O)[C@H](O)[C@H]2O)OC=C(C(=O)OC)[C@H]1CC(=O)OCCc1ccc(O)c(O)c1`: in test [1], the activation is 5.34%. The Potency entry in test [2] and in [3] was “inactive” each time.

Regarding `Cc1cc(=O)oc2cc(NC(=O)[C@H](CCC(=O)O)NC(=O)[C@H](CC(C)C)NC(=O)[C@H](CC(C)C)NC(=O)OCc3ccccc3)ccc12` (Cbz-Leu-Leu-Glu-{AMC}), the activation in test [1] is 2.33%. The Potency entry in [2] and in [3] was “inactive” in each case.

Consider `CC1(CO)CC(O)C2(C)CCC3(C)C(=CCC4C5(C=O)CCC(OC6OC(C(=O)O)C(O)C(O)C6OC6OC(C(=O)O)C(O)C(O)C6O)C(C)(C)C5CCC43C)C2C1` (stereo not given), for which, in test [1], the activation is -10.7%. For the same compound, the Potency result in [2] and in test [3] was “inactive” throughout.

Turning to `CC(C)[C@@H](C(=O)O)N1Cc2c(cc(O)c3c2O[C@]2(C3)[C@H](C)CCC3C(C)(C)[C@H](O)[C@H](O)C[C@@]32C)C1=O` (stereo not given in full), the activation in [1] was -16.8%. The Potency result in test [2] and in test [3] was “inactive” throughout.

As to `CC(C)(OC1OC(CO)C(O)C(O)C1O)C1CCC(O)(CO)C2CC(=O)C(C)(O)C2C1` (stereo not given), the activation in test [1] was 22.9%. Besides, the Potency result in [2] and in test [3] was “inactive” throughout.

Turning to `C=C1C(=O)O[C@@H]2/C=C(\C)CC/C=C(\C)CC[C@@H]12`, the Potency in test [1] was 21.3 µM (active). Moreover, the Potency entry in [2] and in test [3] was “inactive” throughout.

Turning to `CN[C@@H](C)[C@H]1[C@H](O)C[C@@]2(C)[C@@H]3CC[C@H]4C(C)(C)[C@@H](NC)CC[C@@]45C[C@@]35CC[C@]12C`, in test [1], the activation was -17.2% and -1.67%. Further, the activity change, negative = inhibition in test [2] was 0.631% [at 11.2 µM]; in test [3], 0.124% [at 11.2 µM]. Also, the viability (in general, a read-out of living cells in per cent, often relative to untreated cells) in test [4] is 106%. Besides, the viability (% of control) was 106% [at 8.46 µM] in test [5]; 103% [at 8.46 µM] in test [7]; 111% [at 8.46 µM] in test [8]; 95.8% [at 8.46 µM] in [9]; 117% [at 8.46 µM] in test [10]. Besides, in test [6], the viability, % of control was 115% [at 8.46 µM].

As for `COC(=O)Nc1ccc(-c2nc(N3CCOCC3)c3cnn(C4CCN(Cc5cccnc5)CC4)c3n2)cc1`, the activation in test [1] was 9.82%. The Potency entry in test [2] and in [3] was “inactive” each time. Moreover, the Potency in test [4] is 2630 nM (active); in test [5] it was 2630 nM (active); in [6], 1320 nM (active); in [7] it was 1180 nM (active); in test [8], 525 nM (active); in test [9], 1860 nM (active).

As for `Cn1cc(-c2[nH]c3cc(NC(=O)[C@H](N)C4CCCCC4)cc4c3c2C=NNC4=O)cn1`, the activation in test [1] is 23.5%. Besides, the Potency result in test [2] and in test [3] was “inactive” each time. Further, the Potency in [4] is 16600 nM (active); in test [5] it was 5250 nM (active); in test [6], 263 nM (active); in [7], 1050 nM (active); in test [8] it was 1050 nM (active).

For the compound `O=C(NCc1cccc(O)c1)Nc1nc(-c2ccncc2)cs1`, the activation in [1] was 6.25%. Also, the Potency result in [2] and in test [3] was “inactive” each time. Moreover, the viability in test [4] was 92.2%. In addition, the Potency in test [5] was 14800 nM (active).

With `NC1(Cc2ccc(Cl)cc2)CCN(c2ncnc3[nH]ccc23)CC1`, the activation in [1] is -4.16% and 18.8%. Moreover, the Potency entry in [2] and in test [3] was “inactive” each time. For the same compound, the Potency is 14800 nM (active) in test [4]; 6610 nM (active) in test [5]; 7420 nM (active) in test [6]; 7420 nM (active) in test [7]; 5250 nM (active) in [8].

For `Cc1ccc(C(=O)Nc2cccc(C(F)(F)F)c2)cc1-c1ccc2nc(NCCN3CCOCC3)ncc2c1`, the Potency in [1] is 26.9 µM (active); in test [4], 11800 nM (active); in test [5], 525 nM (active); in test [6], 2350 nM (active); in test [7], 93.4 nM (active); in test [8] it was 3320 nM (active). Further, the Potency in test [9] is 2630 nM (active); in [10], 3320 nM (active). For the same compound, the Potency result in test [2] and in test [3] was “inactive” in each case.

With `N#CC1C(=O)N=C(c2cc(Cl)ccc2O)C=C1c1cc(OCc2ccccc2)cc(OCc2ccccc2)c1` (stereo not given), the activation in [1] was -17.7%. Also, the Potency entry in test [2] and in [3] was “inactive” each time.

In the case of `CO[C@@H](C)Cn1c(=O)n(C)c2cnc3ccc(-c4cncc(C(C)(C)O)c4)cc3c21`, in test [1], the activation is -10.7%. The Potency entry in test [2] and in test [3] was “inactive” throughout. Further, the Potency in [4] was 934 nM (active); in test [5] it was 1180 nM (active); in [6] it was 332 nM (active); in test [7], 372 nM (active); in test [8] it was 263 nM (active); in [9], 235 nM (active).

For `O=C(Nc1ccc(-c2ccnc(Nc3ccc(N4CCOCC4)cc3)n2)cc1)C1CCCN1` (stereo not given), the activation in test [1] is -5.36%. For the same compound, the Potency result in test [2] and in [3] was “inactive” throughout. Further, the Potency in [4] is 9340 nM (active); in test [5] it was 16600 nM (active); in [6] it was 2350 nM (active); in test [7], 5900 nM (active); in [8] it was 1660 nM (active).

For the compound `C=CCn1c(=O)c2cnc(Nc3ccc(N4CCN(C)CC4)cc3)nc2n1-c1cccc(C(C)(C)O)n1`, the Potency was 21.7 µM (active) and 2.69 µM (active) in test [1]; 1320 nM (active) in test [4]; 1660 nM (active) in [5]; 742 nM (active) in test [6]; 296 nM (active) in [7]; 833 nM (active) in test [8]. In addition, the Potency in [9] was 742 nM (active). Besides, the Potency entry in test [2] and in test [3] was “inactive” throughout.
